Reference: PubChem BioAssay (NCATS)
Records with an inconclusive call do not appear. Activity calls are given as the source filed them. Calls follow the shape of the dose curve; as a rule, active = well fitted curve in the direction sought with a large enough effect; inconclusive = small, poorly fitted or top-dose-only effect, or another doubt; inactive = no such curve, though single readings can be large; an effect the other way counts as inactive or inconclusive. Where a SMILES comes first, the peptide text is derived from it. [ ]: non-standard residue; d: D form. pGlu = O=C1CC[C@@H](C(=O)O)N1; Thz = O=C(O)[C@@H]1CSCN1

Tested on: not listed separately
Assay: Primary fluorescence-based thiol-reactive (MSTI) qHTS assay for identification of artifact compounds. (AID 1845221);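 also: thiol-reactive compounds lower the probe fluorescence signal; nearly all actives have a fitted effect of over 65% in size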
Conditions: MSTI thiol-reactivity probe, 1 h; series mostly up to 53.8 µM; activity change, negative = thiol reactive: at the top concentration
Procedure, shortened: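 In PBS pH 7.4 with 2% DMSO, each compound met 4 uM MSTI for one hour at ambient temperature, shielded from light, before fluorescence detection.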

| SMILES | activity change, negative = thiol reactive |
| --- | --- |
| O=C(O)CC1CC(c2ccccc2)=NO1 (stereo not given) | 3.15% [at 25.6 µM] (inactive) |
| O=C1CC[C@@H](C(=O)N2CSC[C@H]2C(=O)O)N1 ([pGlu]-[Thz]-OH) | -23.2% (inactive) |
| Cc1ccc2c(n1)Oc1ccc(C(C)C(=O)OCC(=O)N(C)C)cc1C2 (stereo not given) | 103% (inactive) |
| COc1cc(/C=C/C(=O)N2CCN(CC(=O)N3CCCC3)CC2)cc(OC)c1OC | 27.5% (inactive) |
| CC1(C)S[C@@H]2[C@H](NC(=O)[C@H](NC(=O)N3CCN(S(C)(=O)=O)C3=O)c3ccccc3)C(=O)N2[C@H]1C(=O)O | 78.1% (inactive) |
| C[C@H](O)[C@H](O)[C@H]1CNc2nc(N)[nH]c(=O)c2N1 | 1.87% (inactive) |
| CN1[C@@H]2CC[C@H]1CC(OC(c1ccccc1)c1ccccc1)C2 (stereo not given in full) | 18.4% (inactive) |
| CC(=O)SCC(CC(=O)c1ccc(C)cc1)C(=O)O (stereo not given) | 7.21% (inactive) |
| CC1(C)[C@@H](O)CC[C@]2(C)[C@H]3C(=O)C=C4[C@@H]5C[C@@](C)(C(=O)O)CC[C@]5(C)CC[C@@]4(C)[C@]3(C)CC[C@@H]12 | 148% (inactive) |
| O=C(O)Cc1cccc(-c2cc(CCCCCCc3ccc(O[C@H]4O[C@H](CO)[C@@H](O)[C@H](O)[C@@H]4O)c(-c4cccc(CC(=O)O)c4)c3)ccc2O[C@H]2O[C@H](CO)[C@@H](O)[C@H](O)[C@@H]2O)c1 | 33.1% [at 0.461 µM] (inactive) |
| CC(=O)O[C@H]1C[C@@]2(C)[C@@H](C[C@@H](O)[C@H]3[C@@]4(C)CC[C@@H](O)[C@@H](C)[C@@H]4CC[C@@]32C)/C1=C(\CCC=C(C)C)C(=O)O | 72% (inactive) |
| CN1[C@@H]2CC[C@H]1CC(OC(=O)C(CO)c1ccccc1)C2 (stereo not given in full) | -13% (inactive) |
| COc1cc(CNC(=O)CCCC/C=C/C(C)C)ccc1O | 20.6% (inactive) |
| CC(C(=O)O)c1ccc2c(c1)[nH]c1ccc(Cl)cc12 (stereo not given) | -1.76% (inactive) |
| O=C(O)[C@H](CC(=O)N1C[C@H]2CCCC[C@H]2C1)Cc1ccccc1 | 31.1% (inactive) |
| CC(=O)c1ccc(OCC(=O)N2CCCCC2)cc1 | 44.3% (inactive) |
| CCNC(=O)[C@H]1O[C@@H](n2cnc3c(N)nc(NCCc4ccc(CCC(=O)O)cc4)nc32)[C@H](O)[C@@H]1O | -0.727% (inactive) |
| Cc1onc(-c2c(F)cccc2Cl)c1C(=O)N[C@@H]1C(=O)N2[C@@H]1SC(C)(C)[C@@H]2C(=O)O | 150% (inactive) |
| C/C(=N\O)c1ccc(OCC(=O)N2CCCCC2)cc1 | 18.5% (inactive) |
| CC1(C)[C@@H](O[C@H]2O[C@H](C(=O)O)[C@@H](O)[C@H](O)[C@H]2O[C@@H]2O[C@H](C(=O)O)[C@@H](O)[C@H](O)[C@H]2O)CC[C@]2(C)[C@H]3C(=O)C=C4[C@@H]5C[C@@](C)(C(=O)O)CC[C@]5(C)CC[C@@]4(C)[C@]3(C)CC[C@@H]12 | 209% [at 25.6 µM] (inactive) |

Tested on: Nanoluciferase (engineered Oplophorus gracilirostris luciferase)
Assay: Primary Nanoluciferase (NLuc) qHTS assay for identification of artifact compounds. (AID 1845222);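 also: NLuc secreted into diluted conditioned medium of S16 cells; 0% = DMSO and -100% = no enzyme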
Conditions: NLuc-conditioned medium, Nano-Glo luminescence, 5 min; series mostly up to 54.1 µM; activity, negative = inhibition: at the top concentration
Procedure, shortened: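 Using secreted nanoluciferase in S16 culture medium (0.22 um filtered, 1:55 dilution), compounds were preincubated 15 min at RT. Signal was generated with Nano-Glo reagent (1:100) over 5 min.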

| SMILES | activity, negative = inhibition |
| --- | --- |
| O=C(O)CC1CC(c2ccccc2)=NO1 (stereo not given) | -0.581% [at 25.7 µM] (inactive) |
| O=C1CC[C@@H](C(=O)N2CSC[C@H]2C(=O)O)N1 ([pGlu]-[Thz]-OH) | 0% (inactive) |
| Cc1ccc2c(n1)Oc1ccc(C(C)C(=O)OCC(=O)N(C)C)cc1C2 (stereo not given) | -6.62% (inactive) |
| CC1(C)S[C@@H]2[C@H](NC(=O)[C@H](N)c3ccc(O)cc3)C(=O)N2[C@H]1C(=O)O | -5.84% (inactive) |
| COc1cc(/C=C/C(=O)N2CCN(CC(=O)N3CCCC3)CC2)cc(OC)c1OC | -6.67% (inactive) |
| CC1(C)S[C@@H]2[C@H](NC(=O)[C@H](NC(=O)N3CCN(S(C)(=O)=O)C3=O)c3ccccc3)C(=O)N2[C@H]1C(=O)O | 3.75% (inactive) |
| C[C@H](O)[C@H](O)[C@H]1CNc2nc(N)[nH]c(=O)c2N1 | 0.0002% (inactive) |
| CN1[C@@H]2CC[C@H]1CC(OC(c1ccccc1)c1ccccc1)C2 (stereo not given in full) | 3.99% (inactive) |
| CC(=O)SCC(CC(=O)c1ccc(C)cc1)C(=O)O (stereo not given) | -11.2% (inactive) |
| CC1(C)[C@@H](O)CC[C@]2(C)[C@H]3C(=O)C=C4[C@@H]5C[C@@](C)(C(=O)O)CC[C@]5(C)CC[C@@]4(C)[C@]3(C)CC[C@@H]12 | -2.16% (inactive) |
| COC(=O)[C@H]1[C@H]2C[C@@H]3c4[nH]c5cc(OC)ccc5c4CCN3C[C@H]2C[C@@H](OC(=O)/C=C/c2cc(OC)c(OC)c(OC)c2)[C@@H]1OC | 2.9% [at 25.7 µM] (inactive) |
| O=C(O)Cc1cccc(-c2cc(CCCCCCc3ccc(O[C@H]4O[C@H](CO)[C@@H](O)[C@H](O)[C@@H]4O)c(-c4cccc(CC(=O)O)c4)c3)ccc2O[C@H]2O[C@H](CO)[C@@H](O)[C@H](O)[C@@H]2O)c1 | 3.7% [at 0.464 µM] (inactive) |
| CC(=O)O[C@H]1C[C@@]2(C)[C@@H](C[C@@H](O)[C@H]3[C@@]4(C)CC[C@@H](O)[C@@H](C)[C@@H]4CC[C@@]32C)/C1=C(\CCC=C(C)C)C(=O)O | -8.92% (inactive) |
| CN1[C@@H]2CC[C@H]1CC(OC(=O)C(CO)c1ccccc1)C2 (stereo not given in full) | 4.16% (inactive) |
| COc1cc(CNC(=O)CCCC/C=C/C(C)C)ccc1O | 1.29% (inactive) |
| O=C(O)[C@H](CC(=O)N1C[C@H]2CCCC[C@H]2C1)Cc1ccccc1 | -2.06% (inactive) |
| CC(=O)c1ccc(OCC(=O)N2CCCCC2)cc1 | -1.22% (inactive) |
| CCNC(=O)[C@H]1O[C@@H](n2cnc3c(N)nc(NCCc4ccc(CCC(=O)O)cc4)nc32)[C@H](O)[C@@H]1O | 2.51% (inactive) |
| Cc1onc(-c2c(F)cccc2Cl)c1C(=O)N[C@@H]1C(=O)N2[C@@H]1SC(C)(C)[C@@H]2C(=O)O | -3.5% (inactive) |
| C/C(=N\O)c1ccc(OCC(=O)N2CCCCC2)cc1 | 1.98% (inactive) |
